Assay [1] has as its target T1, Serine/threonine-protein kinase BRSK1 (Homo sapiens) (UniProt Q8TDC3).
T1 sequence (whole entry): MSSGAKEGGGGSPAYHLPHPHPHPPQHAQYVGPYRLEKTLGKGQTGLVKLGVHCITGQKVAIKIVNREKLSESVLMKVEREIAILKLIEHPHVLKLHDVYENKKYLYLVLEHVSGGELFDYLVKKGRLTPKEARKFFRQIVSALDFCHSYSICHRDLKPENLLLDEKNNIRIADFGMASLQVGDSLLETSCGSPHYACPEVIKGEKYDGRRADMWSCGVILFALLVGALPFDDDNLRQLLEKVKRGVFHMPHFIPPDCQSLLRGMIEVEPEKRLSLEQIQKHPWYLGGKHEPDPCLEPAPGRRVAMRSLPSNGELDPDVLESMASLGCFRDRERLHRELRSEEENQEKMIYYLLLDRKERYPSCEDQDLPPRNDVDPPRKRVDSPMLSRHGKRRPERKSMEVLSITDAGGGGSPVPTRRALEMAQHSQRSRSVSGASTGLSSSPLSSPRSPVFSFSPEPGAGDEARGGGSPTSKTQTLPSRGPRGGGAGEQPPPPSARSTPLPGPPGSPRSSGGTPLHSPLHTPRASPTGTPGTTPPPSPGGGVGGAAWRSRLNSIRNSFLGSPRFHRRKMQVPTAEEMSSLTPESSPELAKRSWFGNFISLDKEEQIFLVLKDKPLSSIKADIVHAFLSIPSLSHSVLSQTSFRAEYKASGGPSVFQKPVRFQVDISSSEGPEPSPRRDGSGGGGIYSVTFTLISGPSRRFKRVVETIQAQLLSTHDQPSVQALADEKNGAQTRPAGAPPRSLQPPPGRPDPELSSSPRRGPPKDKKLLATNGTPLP
The settings on record: at 1 µM.

Assay [2] has as its target T1, Serine/threonine-protein kinase BRSK1 (Homo sapiens). As to conditions: at 10 µM.
Assay [3] concerns the target T2, Serine/threonine-protein kinase BRSK2 (Homo sapiens) (UniProt Q8IWQ3).
T2 sequence (whole entry): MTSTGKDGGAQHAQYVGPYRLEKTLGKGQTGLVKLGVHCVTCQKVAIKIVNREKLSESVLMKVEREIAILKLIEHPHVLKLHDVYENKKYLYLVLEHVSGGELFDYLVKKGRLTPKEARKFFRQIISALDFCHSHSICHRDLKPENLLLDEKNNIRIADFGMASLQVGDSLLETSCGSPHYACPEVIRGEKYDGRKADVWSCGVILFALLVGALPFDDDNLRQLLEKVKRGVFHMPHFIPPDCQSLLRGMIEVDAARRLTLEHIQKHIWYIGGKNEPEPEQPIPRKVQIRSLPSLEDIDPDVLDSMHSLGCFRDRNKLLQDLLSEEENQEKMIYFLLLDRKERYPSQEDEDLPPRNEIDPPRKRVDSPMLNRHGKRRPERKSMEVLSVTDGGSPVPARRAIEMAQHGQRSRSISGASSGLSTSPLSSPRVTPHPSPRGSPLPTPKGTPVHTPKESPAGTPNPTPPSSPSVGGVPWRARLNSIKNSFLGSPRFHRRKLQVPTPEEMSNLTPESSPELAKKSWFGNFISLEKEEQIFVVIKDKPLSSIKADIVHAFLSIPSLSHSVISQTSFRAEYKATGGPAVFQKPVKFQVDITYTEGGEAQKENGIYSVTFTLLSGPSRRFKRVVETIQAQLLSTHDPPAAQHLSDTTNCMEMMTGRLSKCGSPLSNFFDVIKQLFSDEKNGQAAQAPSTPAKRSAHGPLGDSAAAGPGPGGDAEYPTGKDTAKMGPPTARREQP
As to conditions: at 1 µM.

Assay [4] deals with T2, Serine/threonine-protein kinase BRSK2 (Homo sapiens). The settings on record: at 10 µM.
Assay [5] deals with T3, Cyclin-dependent kinase 1/cyclin B1 (Homo sapiens) (UniProt P06493+P14635). As to conditions: at 1 µM.
T3 sequence (P06493 whole entry, looked up): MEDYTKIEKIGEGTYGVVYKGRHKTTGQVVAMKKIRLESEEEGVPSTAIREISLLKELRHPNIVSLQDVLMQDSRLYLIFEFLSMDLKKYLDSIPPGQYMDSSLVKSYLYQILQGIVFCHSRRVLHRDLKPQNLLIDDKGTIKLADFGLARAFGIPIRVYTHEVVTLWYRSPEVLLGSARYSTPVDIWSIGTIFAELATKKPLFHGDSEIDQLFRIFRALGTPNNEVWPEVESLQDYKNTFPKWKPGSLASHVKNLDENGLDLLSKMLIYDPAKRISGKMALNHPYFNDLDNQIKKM
T3 sequence (P14635 whole entry, looked up): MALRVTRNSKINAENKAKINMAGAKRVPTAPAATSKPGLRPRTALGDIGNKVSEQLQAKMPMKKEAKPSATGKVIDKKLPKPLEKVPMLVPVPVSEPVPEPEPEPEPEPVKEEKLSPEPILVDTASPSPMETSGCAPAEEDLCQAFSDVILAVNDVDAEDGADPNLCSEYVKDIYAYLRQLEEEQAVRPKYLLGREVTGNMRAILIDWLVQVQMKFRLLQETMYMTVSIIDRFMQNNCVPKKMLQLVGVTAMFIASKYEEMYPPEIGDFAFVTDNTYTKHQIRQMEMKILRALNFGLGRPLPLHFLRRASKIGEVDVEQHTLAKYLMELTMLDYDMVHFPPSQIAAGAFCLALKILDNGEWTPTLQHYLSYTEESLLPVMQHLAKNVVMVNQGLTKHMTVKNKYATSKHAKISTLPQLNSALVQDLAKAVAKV
In assay [6] the target is T3, Cyclin-dependent kinase 1/cyclin B1 (Homo sapiens). As to conditions: at 10 µM.
Assay [7] concerns the target T4, Cyclin-dependent kinase 2/cyclin A (Homo sapiens) (UniProt P24941+P20248+P78396). The settings on record: at 10 µM.
Assay [8] deals with T5, Cyclin-dependent kinase 2/cyclin E (Homo sapiens) (UniProt P24864+P24941+O96020). The settings on record: at 1 µM.
Assay [9] has as its target T5, Cyclin-dependent kinase 2/cyclin E (Homo sapiens). As to conditions: at 10 µM.
In assay [10] the target is T6, CDK3/cyclin E (Homo sapiens) (UniProt P24864+O96020+Q00526). The settings on record: at 1 µM.
T6 sequence (O96020 whole entry, looked up): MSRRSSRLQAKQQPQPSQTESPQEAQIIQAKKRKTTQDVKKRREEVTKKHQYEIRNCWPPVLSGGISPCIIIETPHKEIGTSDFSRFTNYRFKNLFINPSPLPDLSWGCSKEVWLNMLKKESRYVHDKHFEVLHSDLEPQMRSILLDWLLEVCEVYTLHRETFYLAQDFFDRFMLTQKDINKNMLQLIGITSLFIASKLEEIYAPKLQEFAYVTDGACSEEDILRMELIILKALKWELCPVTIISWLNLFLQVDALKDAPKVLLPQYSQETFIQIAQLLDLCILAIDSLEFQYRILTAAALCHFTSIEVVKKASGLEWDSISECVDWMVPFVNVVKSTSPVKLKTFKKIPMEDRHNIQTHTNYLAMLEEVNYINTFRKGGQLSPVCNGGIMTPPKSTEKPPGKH
T6 sequence (P24864 whole entry, looked up): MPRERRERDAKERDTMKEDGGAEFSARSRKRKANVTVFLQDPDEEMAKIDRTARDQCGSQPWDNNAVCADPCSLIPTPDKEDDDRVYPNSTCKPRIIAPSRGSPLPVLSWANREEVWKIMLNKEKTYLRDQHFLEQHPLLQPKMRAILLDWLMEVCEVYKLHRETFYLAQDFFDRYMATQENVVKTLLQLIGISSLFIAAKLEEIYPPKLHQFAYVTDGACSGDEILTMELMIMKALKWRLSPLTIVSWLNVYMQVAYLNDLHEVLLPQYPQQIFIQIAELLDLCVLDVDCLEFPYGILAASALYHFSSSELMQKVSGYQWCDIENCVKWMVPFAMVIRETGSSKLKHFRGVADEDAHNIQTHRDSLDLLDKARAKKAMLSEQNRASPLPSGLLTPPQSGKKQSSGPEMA
T6 sequence (Q00526 whole entry, looked up): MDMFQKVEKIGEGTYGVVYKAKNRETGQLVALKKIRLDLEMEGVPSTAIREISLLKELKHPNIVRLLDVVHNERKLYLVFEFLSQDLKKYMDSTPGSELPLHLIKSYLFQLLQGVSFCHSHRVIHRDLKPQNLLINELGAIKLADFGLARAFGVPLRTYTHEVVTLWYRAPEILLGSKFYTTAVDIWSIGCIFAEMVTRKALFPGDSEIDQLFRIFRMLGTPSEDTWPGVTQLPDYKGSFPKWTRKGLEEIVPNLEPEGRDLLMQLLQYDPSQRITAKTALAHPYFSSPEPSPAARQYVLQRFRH
Assay [11] has as its target T6, CDK3/cyclin E (Homo sapiens). As to conditions: at 10 µM.
Assay [12] addresses T7, Cyclin-dependent kinase 5/CDK5 activator 1 (Homo sapiens) (UniProt Q00535+Q15078). As to conditions: at 1 µM.
The target of assay [13] is T7, Cyclin-dependent kinase 5/CDK5 activator 1 (Homo sapiens). As to conditions: at 10 µM.
Assay [14] shares this target. As to conditions: at 10 µM. The source holds these as a separate data set.
Assay [15] has as its target T8, CDK6/cyclin D3 (Homo sapiens) (UniProt P30281+Q00534). As to conditions: at 1 µM.
Assay [16] addresses T8, CDK6/cyclin D3 (Homo sapiens). The settings on record: at 10 µM.
For assay [17], the target named is T9, Cyclin-dependent kinase 7/ cyclin H (Homo sapiens) (UniProt P51946+P50613). As to conditions: at 1 µM.
The target in assay [18] is T9, Cyclin-dependent kinase 7/ cyclin H (Homo sapiens). The settings on record: at 10 µM.
Assay [19] deals with T4, Cyclin-dependent kinase 2/cyclin A (Homo sapiens). The settings on record: at 1 µM.
In assay [20] the target is T7, Cyclin-dependent kinase 5/CDK5 activator 1 (Homo sapiens). The settings on record: at 1 µM. The source holds these as a separate data set.

T7 sequence (Q00535 whole entry): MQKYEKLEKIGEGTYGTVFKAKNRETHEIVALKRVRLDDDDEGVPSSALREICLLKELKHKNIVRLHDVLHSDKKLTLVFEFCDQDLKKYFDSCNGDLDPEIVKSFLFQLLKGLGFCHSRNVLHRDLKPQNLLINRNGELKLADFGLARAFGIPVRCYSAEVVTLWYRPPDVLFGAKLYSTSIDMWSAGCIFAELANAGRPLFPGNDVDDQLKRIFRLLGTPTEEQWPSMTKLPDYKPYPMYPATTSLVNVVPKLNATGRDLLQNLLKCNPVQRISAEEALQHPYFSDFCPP
T7 sequence (Q15078 99-307 partner limits assumed): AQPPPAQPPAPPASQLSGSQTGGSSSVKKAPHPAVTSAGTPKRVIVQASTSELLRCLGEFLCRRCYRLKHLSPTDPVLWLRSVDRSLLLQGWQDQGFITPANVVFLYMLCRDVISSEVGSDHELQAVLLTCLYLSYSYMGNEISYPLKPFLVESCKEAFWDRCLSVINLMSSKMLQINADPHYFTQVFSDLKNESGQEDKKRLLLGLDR

On to `O=C(O)/C=C/c1cc(Br)c(Br)c(Br)c1Br`, for which the residual activity came to 103% in [1]; 49% in assay [2]; 91% in [3]; 45% in assay [4]; 109% in [5]; 56% in assay [6]. Also, the residual activity in assay [7] turned out to be 67%; in assay [8], 100%; in assay [9] it was 91%; in assay [10], 103%; in [11], 87%; in [12], 94%. Besides, the residual activity in [13] was 84%; in assay [14], 76%; in [15], 100%; in assay [16], 95%; in assay [17], 104%; in assay [18] it was 89%.
`Fc1ccc(-c2nc3n(c2-c2ccncc2)CCS3)cc1`: the residual activity in [1] stood at 99%; in assay [2], 100%; in [5], 100%; in [6], 95%; in assay [19], 83%; in [7] it was 89%. Moreover, the residual activity in assay [9] stood at 94%; in [15], 124%.
With `O=C1NC(=O)C(c2cn(CCCn3ccnc3)c3ccccc23)=C1Nc1ccccc1`, the residual activity in [1] was determined as 59%; in assay [2], 75%; in [19], 103%; in assay [7], 21%; in assay [8], 76%; in assay [9], 24%. Further, the residual activity in [10] was determined as 51%; in assay [11], 13%; in [12], 64%; in assay [13] it was 20%; in assay [20], 71%; in assay [14], 24%. The residual activity in assay [15] amounted to 82%; in assay [16], 68%; in assay [17], 77%; in assay [18], 64%.
On to `O=C(Nc1nc2ccccc2n1CCN1CCOCC1)c1cccc([N+](=O)[O-])c1`, for which the residual activity in assay [1] came to 83%; in assay [2] it was 78%; in [5], 114%; in assay [6], 103%; in assay [8], 106%; in assay [9], 104%. Besides, the residual activity in assay [15] was 88%; in [16], 88%; in assay [17], 75%; in assay [18], 77%.
On to `CN([C@@H](Cc1ccc(OS(=O)(=O)c2cccc3cnccc23)cc1)C(=O)N1CCN(c2ccccc2)CC1)S(=O)(=O)c1cccc2cnccc12`, for which the values for the residual activity in assay [2], in [4] and in assay [7] were 74%, 79% and 98%, respectively.
Regarding `CC(C)[C@H](CO)Nc1nc(Nc2cc(N)cc(Cl)c2)c2ncn(C(C)C)c2n1`, the residual activity in [1] is 91%; in assay [2], 75%; in [20], 20%; in [14] it was 2%; in [17], 43%; in assay [18], 6%.
As to `NC(=O)c1cccc(-c2cc(Nc3ccc(OC(F)(F)F)cc3)ncn2)c1`, the residual activity in assay [19] was determined as 139%; in assay [7], 94%; in [12] it was 93%; in assay [13] it was 65%; in assay [18] it was 91%.
Regarding `COc1ccc(CNC(=O)Nc2ncc([N+](=O)[O-])s2)cc1`, the residual activity turned out to be 78% in assay [19]; 79% in assay [7]; 68% in assay [10]; 26% in assay [11]; 69% in assay [18].
For `Nc1nccc(-c2c(-c3ccc(F)cc3)ncn2C2CCNCC2)n1`, the residual activity in assay [3] came out at 128%; in assay [4], 82%; in [5], 115%; in [19], 79%; in assay [7], 77%; in [17], 100%. The residual activity in assay [18] was 68%.
On to `N#Cc1c(NC(=O)c2cccc3ccccc23)sc2c1CCCC2`, for which the residual activity is 90% in assay [4]; 96% in assay [19]; 90% in [7]; 96% in [8]; 94% in assay [9]; 90% in assay [16].
For `O=S(=O)(c1cccc2cnccc12)N1CCCNCC1`, the figures for the residual activity in [2] and in [4] were 84% and 80%, respectively.
Turning to `COc1cc2nccc(Oc3ccc(NC(=O)Nc4cc(C)on4)c(Cl)c3)c2cc1OC`, the residual activity in assay [1] was 65%; in [2] it was 46%; in [19], 106%; in assay [7], 99%; in assay [15], 96%; in assay [16], 99%. Further, the residual activity in assay [17] turned out to be 99%; in [18], 107%.
On to `O=C(Nc1ccc(Cl)cc1)c1ccccc1NCc1ccncc1`, for which the residual activity in assay [2] turned out to be 126%; in assay [19], 126%; in assay [15], 102%; in [16], 102%; in assay [18] it was 124%.
Consider `N#C/C(=C\c1ccc(O)c(O)c1)C(=O)NCc1ccccc1`, for which the residual activity stood at 85% in assay [7], 100% in assay [10] and 81% in assay [11].
Regarding `COc1cc2ncnc(Nc3cccc(Cl)c3)c2cc1OC`, the residual activity stood at 14% in [1]; 17% in assay [2]; 138% in assay [19]; 109% in assay [8]; 105% in assay [9]; 105% in [10]. Also, the residual activity came out at 113% in assay [12], 107% in assay [13] and 100% in assay [16].

Values taken from ChEMBL document CHEMBL2218924, “A broad activity screen in support of a chemogenomic map for kinase signalling research and drug discovery” (Biochem J, 2013).
